A number with no mark means an inactive call. How the calls were made is not given here.
target: Pantothenate synthetase (Mycobacterium tuberculosis (strain ATCC 25618 / H37Rv)) (UniProt P9WIL5); assay: Coupled enzyme confirmation of inhibitors against recombinant Mtb PanC (AID 375); details: coupled enzyme assay; at 10 µM, active compounds read high;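 further: 0% = full reaction with vehicle and 100% = no enzyme background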
Sequence (P9WIL5 whole entry, looked up): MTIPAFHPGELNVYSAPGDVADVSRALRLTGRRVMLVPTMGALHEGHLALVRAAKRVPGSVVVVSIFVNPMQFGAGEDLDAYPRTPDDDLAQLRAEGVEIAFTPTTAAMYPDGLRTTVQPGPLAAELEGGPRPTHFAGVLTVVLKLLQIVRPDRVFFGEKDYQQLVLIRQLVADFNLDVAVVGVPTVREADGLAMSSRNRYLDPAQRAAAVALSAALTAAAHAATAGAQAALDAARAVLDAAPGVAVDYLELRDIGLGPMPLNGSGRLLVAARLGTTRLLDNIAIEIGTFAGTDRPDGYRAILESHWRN

SMILES	inhibition [%]
COc1ccc(Cl)cc1Nc1nc(C)cc(=O)[nH]1	3
CCCc1n[nH]c2c1/C(=N/O)CC(c1ccccc1)C2 (centres undefined)	8
CCN(CC)C1CCCCC1NS(=O)(=O)c1ccc(Cl)cc1 (centres undefined)	0
CC1=C(C(=O)Nc2ccccc2C)C2(CCCC2)C(C(N)=O)C(=O)N1 (centres undefined)	0
O=C(NCCN1CCCCC1)c1ccc(=O)oc1	7
CC(C)NC(=O)c1ccccc1NC(=O)CCS(=O)(=O)Cc1ccccc1	2
[O-][n+]1c2c(nn1-c1ccccc1Cl)-c1nonc1CC2	4
CCCCOc1ccc(-c2nnc(N)s2)cc1	0
CCSc1oc(-c2cccs2)nc1S(=O)(=O)c1ccccc1	4
Cc1ccc(-c2nc3cc(NC(=O)C(C)C)ccc3o2)cc1	0
COc1cc(-c2nc(-c3cccc(C(F)(F)F)c3)no2)cc(OC)c1OC	0
COc1ccc(C2CNC(=O)C2)cc1OC1CCCC1 (centres undefined)	1
COC(=O)CN(c1ccc2c(c1)OCO2)S(C)(=O)=O	4
CCOC(=O)c1sc2nc(SCC(=O)NCc3ccco3)n(Cc3ccccc3)c(=O)c2c1C	0
COc1cc(OC)cc(-c2nc3cc(C)ccc3o2)c1	3
CCN(CC)C(=O)C1=C(C)NC(=O)NC1c1c(F)cccc1Cl (centres undefined)	0
Cc1ccc(C)c(NC(=O)CSc2nnc(-c3ccccc3)o2)c1	5
N#Cc1cnc(SCC(=O)c2ccccc2)nc1N	2
CCn1cc(C(C)NC(=O)COc2ccc(Cl)cc2C)c(C)n1 (centres undefined)	0
COc1ccc(-n2c(SCc3ccc(C#N)cc3)nnc2-c2ccccn2)cc1	0

SMILES	inhibition [%]
Cc1nn(C)c(C)c1CNC(=O)c1cc2n(n1)C(C(F)(F)F)CC(c1cccs1)N2 (centres undefined)	7
O=C(OCCCN1CCCC1)C1(c2ccccc2)CCCC1	1
Cc1ccccc1CN1CCN(CC(=O)NCc2ccco2)C1=O	0
Cc1ccc(NC(=O)CCN2CCc3ccccc3C2)cc1	0
CC1(C)S[C@@H]2[C@H](NC(=O)C(C(=O)O)c3ccccc3)C(=O)N2[C@H]1C(=O)O (some centres undefined)	0
CC1CCN(S(=O)(=O)c2ccc(Br)s2)CC1	0
Cc1nc(NCc2ccc3c(c2)OCO3)c2oc3ccccc3c2n1	1
Cc1ccc(SCC(=O)NCCN2C(=O)CSC2=O)c(C)c1	0
CCc1ccc(NS(=O)(=O)c2ccc3[nH]cc(C(=O)N4CCCCC4)c(=O)c3c2)cc1	0
CCOc1ccccc1C(=O)Nc1cc(=O)n(C)c(=O)n1C	10
CCOc1ccc(C(=O)Cc2ccc3oc(C(=O)O)cc3c2)c(O)c1	7
COCCCn1c2nc3ccccc3nc2c2c(=O)n(-c3ccccc3OC)cnc21	11
CCCOc1ccc(N2C(=O)CC(SCCN)C2=O)cc1 (centres undefined)	0
O=C(OCc1nnc(-c2ccc(Cl)cc2)o1)c1ccc(=O)n(Cc2ccccc2)n1	0
COc1ccc(-n2ncc3c(N4CCC(C)CC4)ncnc32)cc1	1
CCN1CCN(Cc2ccc(NC(=O)Nc3ccccc3)cc2)CC1	1
COc1ccc(NC(=O)CSc2nnc(Cc3cccn3C)n2-c2ccc(F)cc2)cc1	0
CCOc1ccc(N(CC(=O)OC)S(=O)(=O)c2ccc(OC)c(OC)c2)cc1	0
O=C(OCCN1C(=O)c2ccccc2C1=O)c1ccc(S(=O)(=O)N2CCCCCC2)cc1	0

Reference: PubChem BioAssay
